In PubChem BioAssay AID720485 (Milwaukee Institute for Drug Discovery, 2013):
The other results are listed elsewhere or left out. Activity calls are given as the source filed them.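 The calls were made as follows: active = percent inhibition of 50% or more; inactive = the rest.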

system: Hepatitis C virus NS3 helicase; assay: NS3h DNA-binding blockers re-examined – biochemical, fluorescence polarization, ChemBridge library, confirmation (AID 720485); conditions: NS3h binding to Cy5-dT15 DNA, at 100 µM, active compounds read high

inhibition, inactive:
CCN(CC)c1ccc(NC(=O)/C(=C\c2ccccc2)NC(C)=O)cc1 23.5%, Cc1ccc(C(=O)NCCNc2ccc([N+](=O)[O-])cc2)cc1 16.1%, COc1cc(/C(O)=C(\C#N)c2nc3ccccc3n2C)cc(OC)c1OC 7.62%, O=C(NC(=S)Nc1ccc(-c2nc3cc(Cl)ccc3o2)cc1)c1ccco1 11.8%, Cc1ccc(C(=O)C[n+]2cc(-c3ccccc3)n3c2CCCCC3)cc1 0.212%, O=C1NC(=O)C(=Cc2cc([N+](=O)[O-])cc(Br)c2O)C(=O)N1 19.3%, O=c1c2c(nc3cc(-c4cccc(F)c4)[nH]n13)CCS2 41.5%, CC(C)(C)N1C(=O)NC(=O)C(=Cc2cccs2)C1=O 20.3%, CCN(CC)c1ccc(C=C2C(=O)N(C)C(=O)N(C)C2=O)c(O)c1 12.9%, C=CCN1C(=O)/C(=C\c2cc(OC)c(O)c([N+](=O)[O-])c2)C(=O)NC1=S 37.2%, COc1cc(C=C2C(=O)NC(=O)NC2=O)ccc1OCCOc1ccc([N+](=O)[O-])cc1 2.33%, COc1ccc(C(=O)Oc2ccc3oc(=O)cc(C)c3c2)cc1OC 0.212%, N#Cc1c(N)nc2sc(C(=O)Nc3ccccc3)c(N)c2c1-c1ccco1 4.44%, CCOc1ccc(C=C2C(=O)NC(=O)NC2=O)cc1Cl 16.1%

inhibition, active:
COc1ccc(N2C(=O)C=CC2=O)c([N+](=O)[O-])c1 65.8%
